Screening results (PubChem BioAssay)
This excerpt belongs to a sample that is enriched for hits.
HTT aggregate: qHTS Multiplex Assay to Identify Dual Action Probes in a Cell Model of Huntington: Aggregate Formation (GFP) | PC12 HttQ103-GFP aggregates, Acumen cytometry, 40 h | Potency, µM (doses to about 46.1 µM), for the others: at the highest dose activity change, negative = inhibition, usual class: inhibitors | actives 1.1% (n = 220,000); further: potency means the concentration at half of the fitted maximal effect; on the % scale 0 is the no-effect control and ±100 the full control effect; nearly all actives have a fitted effect of over 60% in size
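Ecdysone-promoter PC12 model expressing HTT exon 1 Q103 fused to GFP, induced by tebufenozide at 100 nM final. Compounds titrated; aggregates sized 1–25 µm scored on a 488 nm laser cytometer.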
PNC assembly inh: High Content Assay for Compounds that inhibit the Assembly of the Perinucleolar Compartment | actives 3.1% (n = 140,000) | PC3M PTB-GFP, PNC prevalence imaging, 16 h; hits give low values | activity change (PNC), negative = inhibition, % at 10 µM;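 active means readout at or below -70, meaning at least 70% loss of cells showing the perinucleolar compartment, a nuclear body marking cancer cells; inconclusive means readout between -30 and a set limit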;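 further: plate controls were DMSO wells for no effect and camptothecin positive control wells for full effect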
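Read-out is percentage of cells bearing a perinucleolar compartment, from automated 20x imaging of fixed, Hoechst-stained PC3M PTB-GFP cells. Cells were seeded 4 h, then exposed 16 h to compound (23 nl of library stock) in duplicate plates.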
HTT ATP protect: qHTS Multiplex Assay to Identify Dual Action Probes in a Cell Model of Huntington: Cytoprotection (ATP); PC12 HTT-Q103 induced, cytoprotection, ATP luminescence, 40 h; actives 0.14% (n = 230,000); Potency, µM (titrated, usually from 56.4 µM), for the others: cytoprotection (ATP increase), actives largely listed as activators; AID 1471, 2008; further: potency means the concentration at half of the fitted maximal effect; % of control where 0% means no effect; nearly all actives have a fitted effect of over 45% in size
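Compounds added alongside 100 nM tebufenozide, which induces toxic Q103 huntingtin exon 1-GFP in stable PC12 cells; surviving cells quantified by luminescent ATP measurement. Medium: phenol red-free DMEM, 5% equine and 5% calf serum.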
Active calls of the source: *; ? = inconclusive; . = not tested or not shown; [ ] = dose if it differs, or a comment. Unless noted, the call rests on the fitted dose curve; in most records, active means well fitted curve in the direction sought with a large enough effect; inconclusive means small, poorly fitted or top-dose-only effect, or another doubt; inactive means no such curve, though single readings can be large; an effect the other way counts as inactive or inconclusive.

SMILES | HTT aggregate | PNC assembly inh | HTT ATP protect
NS(=O)(=O)c1ccc(CCNC(=O)c2cccnc2)cc1 | -4% | -100* | 2%[10 µM]
Cn1c(SCc2nc(-c3ccccc3)no2)nnc1-c1cccs1 | -3% | 56 | 27%[10 µM]
O=C(CCN1C(=O)C2CC=C(Cl)CC2C1=O)NCc1ccco1 (configuration not stated) | -11% | 37 | 2%[0.074 µM]
O=C(CSc1ncccn1)N/N=C/c1cccs1 | 16% | ? | ?
Cc1c(O)c2c3c(cccc3c1O)C(=O)N(c1ccccc1)C2=O | 20µM* | ? | .
CN1/C(=C\P(=O)(N(C)C)N(C)C)C(C)(C)c2ccccc21 | 11µM* | -18 | -3%[10 µM]
CCN(Cc1ccccc1)C(c1ccccn1)c1nnnn1C1CCCCC1 (configuration not stated) | -15% | -15 | -3%[10 µM]
Cc1cc(=O)[nH]c(SCC(=O)N2CCCc3ccccc32)n1 | 25% | -100* | 30%[10 µM]
Cc1ccc(/C=C/C(=O)c2c(C)cc(C)[nH]c2=O)cc1 | ? | 8 | 9%
CCN1CCN(c2nc3ccccn3c(=O)c2/C=C(\C#N)S(=O)(=O)c2ccccc2)CC1 | -9%[9.22 µM] | . | -13%[10 µM]
CCNc1nc(Oc2ccc(C(=O)OCC)cc2)nc(SC)n1 | -1% | ? | -4%
O=C(CCC1CCCC1)NCc1cccs1 | -3% | 68 | -20%
CC(C)(CSc1ccccn1)NS(=O)(=O)c1ccc(Cl)cc1 | 9% | -14 | -8%[10 µM]
CN(C)CCCN1C(=O)C(=O)/C(=C(/O)c2ccc3c(c2)OCCO3)C1c1ccco1 (configuration not stated) | 5% | -86* | -3%[0.074 µM]
CC(NC(=S)N1CCOCC1)c1ccccc1 (configuration not stated) | 2% | -121* | -20%[10 µM]
CCCOc1ccc(/C=N/Nc2ccccc2[N+](=O)[O-])c(OCCC)c1 | 3% | ? | -8%[10 µM]
CCOC(=O)C1(CC2CCCCO2)CCN(S(=O)(=O)c2ccc(C)s2)CC1 (configuration not stated) | -2%[9.22 µM] | . | -13%[10 µM]
COc1cc(OC)cc(C(=O)Nc2c(F)cccc2F)c1 | 4% | -119* | -13%[10 µM]
O=C1c2cccc3cccc(c23)C(=O)N1Cc1cccnc1 | 5%[9.22 µM] | . | 1%[10 µM]
O=C(c1ccc(Cl)cc1)N1CCC(O)(CSc2ccc(Cl)cc2Cl)CC1 | 10µM* | -12 | 37%[10 µM]
N#CC1=C(N)Oc2n[nH]c(-c3cccs3)c2C1c1cccs1 (configuration not stated) | 17% | 20 | -12%
CCC(C)(C)n1nnnc1C(c1ccc2ncccc2c1)N1CCN(c2nc3ccccc3s2)CC1 (configuration not stated) | 18% | -86* | 3%[10 µM]
COc1cc(/C=C(\C#N)c2nc3ccccc3[nH]2)cc(Br)c1OCc1ccc(F)cc1 | -28% | 1 | -71%
COc1ccc(OC)c(C2C3CN(C(C)C)CC=C3C(C#N)=C(N)C2(C#N)C#N)c1 (configuration not stated) | ? | -8 | -12%[10 µM]
COc1cccc(/C=N/NC(=O)CNC(=O)C2COc3ccccc3O2)c1O (configuration not stated) | 13µM* | -6 | 34%[10 µM]
SMILES | HTT aggregate | PNC assembly inh | HTT ATP protect
CC1CCCc2sc3ncn(N)c(=N)c3c21 (configuration not stated) | 1.4µM* | . | -14%
CCCCNC(=O)c1cc2c(=O)n3cccc(C)c3nc2n(CCN2CCOCC2)c1=N | 19% | 31 | -11%[0.074 µM]
CC(C)OC(=O)COc1ccc(-c2ccccc2)cc1 | 14% | 12 | -11%
CC1(C)Cc2c(C#N)c(OCC(=O)c3ccc(Cl)cc3)nc(-c3ccoc3)c2CO1 | 28% | -94* | -11%
O=S(=O)(c1ccccc1)N1CCN(CC2CC3C=CC2C3)CC1 (configuration not stated) | -20%[9.22 µM] | . | -6%[10 µM]
COC(=O)[C@@]1(Cc2ccc(F)cc2)[C@H]2c3cc(C(=O)N4CCCC4)n(CCc4ccccn4)c3C[C@H]2CN1C(=O)c1ccccc1 | 20% | -97* | 27%
COc1cc2cc(CN(Cc3nnnn3C3CCCC3)C3CCCC3)c(=O)[nH]c2cc1OC | 1% | ? | -15%
O=C(c1ccc(Br)o1)N1CCN(Cc2ccc3c(c2)OCO3)CC1 | 2%[9.22 µM] | ? | -5%
CN(C)CCCn1c(-c2ccccc2)nc(=S)c2c1CCCC2 | 2% | 5 | -29%
COc1ccc(CCC(C)Nc2ccccc2F)cc1 (configuration not stated) | -4% | -4 | 3%[10 µM]
CCOc1ccc(NC(=O)Nc2cc(OCC(F)(F)F)cc(OCC(F)(F)F)c2)cc1 | -6% | 71 | 7%[10 µM]
CC1(C)Cc2c(c(N3CCOCC3)nc3sc4c(NCc5ccco5)nnnc4c23)CS1 | 21% | -81* | -33%
COc1ccc(O)c(/C=N/NC(=O)CSc2nnc(C)n2-c2ccccc2)c1 | 7.9µM* | -21 | -43%
CCOC(=O)Cn1c(=O)oc2cc(S(=O)(=O)Nc3cc(OCC)ccc3OCC)ccc21 | -1% | -3 | -1%[0.074 µM]
COC(C[C@@H]1O[C@@H]1[C@@H](O)[C@@H](C)OCc1ccccc1)OC | -8%[9.22 µM] | . | -18%[10 µM]
O=C(NC1CCCC1)c1cc2c(ccc3ccccc32)o1 | 11µM* | 7 | -38%
COc1ccc(-c2nncnn2)cc1 | -29% | 27 | 11%[10 µM]
CC(C)CN1C(=O)c2ccc(C(=O)Nc3nccs3)cc2C1=O | 2% | ? | -4%
O=C(Nc1ccc2c(c1)OCCO2)C1CCN(C(=O)c2ccccc2)CC1 | 1% | -105* | -14%
O=C1CC(C(=O)N2CCC(N3CCC(C(=O)NC4CC4)CC3)CC2)c2ccccc21 (configuration not stated) | 3%[9.22 µM] | . | -10%[10 µM]
CN1CC(=O)N(CC(=O)NCCc2ccc(F)cc2)c2ccccc2C1=O | 6% | 18 | 10%
CCCNC(=O)c1cccc(Cn2nc(C)c(Br)c2C)c1 | -23% | -29 | -10%
CCOC(=O)c1oc2ccc(S(=O)(=O)n3nc(-c4ccc(OC)cc4)cc3N)cc2c1C | 3% | -26 | 16%
O=C(O)c1ccccc1C(=O)Nc1ccccc1 | 10% | 9 | 11%[10 µM]
